40 molecules from PubChem BioAssay (NCATS) can be followed below.

Structures are written as SMILES. Records with an inconclusive call do not appear. The source made the active and inactive calls. Calls come from the whole dose curve; as a rule, active = well fitted cell-killing curve with a large enough effect; inconclusive = small, poorly fitted or top-dose-only effect, or effect the other way; inactive = no such curve, though single readings can be large or run the other way.
Potency is the fitted concentration of half-maximal effect.

A short description of the experiment: Quantitative High-Throughput drug screen in 47 multiple myeloma cell lines against the NCATS MIPE library collection: KMS27_JCRB cell viability assay (AID 1918970). Note: nearly all actives have a fitted effect of over 30% in size. Conditions: KMS27 myeloma cells, CellTiter-Glo ATP viability, 48 h; series mostly up to 45.8 µM. From the text: PI: Beverly A. Mock Ph.D.
Laboratory of Cancer Biology and Genetics,
Center for Cancer Research, National Cancer Institute,
National Institute of Health, Bethesda, Maryland
Drug resistance and disease progression are common in multiple myeloma (MM) patients, underscoring the need for new therapeutic combinations. […] We hypothesized that effective combinations would reduce MYC expression and enhance p16 activity. […] These preclinical data identify potentially useful drug combinations for evaluation in drug-resistant MM and reveal potential mechanisms of combined drug sensitivity.
Described herein is the primary MIPE qHTS used to cherrypick compounds. Validated compounds were then further tested for potential synergistic activiy.
[1] Peat TJ, Gaikwad SM, Dubois W, Gyabaah-Kessie N, Zhang S, Gorjifard S, Phyo Z, Andres M, Hughitt VK, Simpson RM, Miller MA, Girvin AT, Taylor A, Williams D, D'Antonio N, Zhang Y, Rajagopalan A, Flietner E, Wilson K, Zhang X, Shinn P, Klumpp-Thomas C, McKnight C, Itkin Z, Chen L, Kazandijian D, Zhang J, Michalowski AM, Simmons JK, Keats J, Thomas CJ, Mock BA. Drug combinations identified by high-throughput screening promote cell cycle transition and upregulate Smad pathways in myeloma. […] Epub 2023 Jun 24. PMID: 37356470; PMCID: PMC10408729.
SEQUENCE No. (e.g., 1, 2, 3, etc.); […] (e.g., Cells, Incubation, Reagent, etc.); VALUE and DESCRIPTION.
1; Cells; 5 uL; white, solid bottom 1536-well Greiner assay plate.
2; Compounds; 23 nL; Kalypsis pin tool (Wako USA) equipped with a 1536-well pin head to transfer to the assay plates.
3; Incubation; 48 hours; 37C incubation.
4; Reagent;5uL; CellTiter Glo (Promega).
5; Detector; 425V; Luminescence; Viewlux PerkinElmer.
NOTES (numbers refer to Sequence numbers above)
1. The cell-based screening methods employed in this study were like those previously published. Briefly, the corresponding myeloma cell lines were screened in 1,536-well plates with 500 cells, 5-uL per well for inhibition of cell viability (assessed by measuring ATP levels with CellTiterGlo).
2. NCATS MIPE 4.0 library of approved and investigational drugs were added using the Kalypsis pin tool. Wells treated with DMSO only for 100% viability and media only wells for 0% viability were used as controls.
3. The assay plates were covered and incubated for 48 hours in a 37C, 5% CO2 incubator with controlled humidity.
4. After 48 hours, CellTilter-GloTM luminescent substrate mix (Promega) reagent was added to the assay plate and plates we incubated for 5 min at room temperature.
5. Signal was measured as median relative luminescence units on a ViewLux (PerkinElmer) multiplate reader.
[1] Heske CM, Davis MI, Baumgart JT, Wilson K, Gormally MV, Chen L, Zhang X, Ceribelli M, Duveau DY, Guha R, Ferrer M, Arnaldez FI, Ji J, Tran HL, Zhang Y, Mendoza A, Helman LJ, Thomas CJ. Matrix Screen Identifies Synergistic Combination of PARP Inhibitors and Nicotinamide Phosphoribosyltransferase (NAMPT) Inhibitors in Ewing Sarcoma. Clin Cancer Res. 2017 Dec 1;23(23):7301-7311. doi: 10.1158/1078-0432.CCR-17-1121. Epub 2017 Sep 12. PMID: 28899971; PMCID: PMC6636827.
`NC[C@H](O)c1ccc(O)c(O)c1`: the Potency entry was “inactive”.

Turning to `Cc1cc(-c2ccc(CC(=O)Nc3ccc(-c4cccnc4)cc3)cc2)ccn1`, the Potency is 16.6 µM (active).

`Nc1nc2[nH]cc(CCc3ccc(C(=O)N[C@@H](CCC(=O)O)C(=O)O)cc3)c2c(=O)[nH]1`: the Potency is 18.7 µM (active).

On to `Cc1c(CN2CCN(C(=O)C(C)C)CC2)sc2c(N3CCOCC3)nc(-c3cnc(N)nc3)nc12`, for which the Potency was 0.0187 µM (active).

Consider `CN(C)c1ccc(Nc2nc(N)n(C(=O)c3c(F)cccc3F)n2)cc1`, for which the Potency was 23.5 µM (active).

As to `COc1cc2nccc(Oc3ccc(NC(=O)NC4CC4)c(Cl)c3)c2cc1C(N)=O`, the Potency was 3.32 µM (active).

For `CCn1cc(C(=O)O)c(=O)c2cc(F)c(N3CCNC(C)C3)c(F)c21` (stereo not given), the Potency entry was “inactive”.

For the molecule `OCCC#Cc1nc(-c2ccc(F)cc2)c(-c2ccncc2)n1CCCc1ccccc1`, the Potency was 23.5 µM (active).

As to `Cc1ccc(NC(=O)c2cccc(C(C)(C)C#N)c2)cc1Nc1ccc2ncn(C)c(=O)c2c1`, the Potency is 1.05 µM (active).

Consider `COc1ccccc1-c1cccc(-c2c(O)c3cc(C#N)c(Cl)cc3[nH]c2=O)c1`, for which the Potency was 42.9 µM (active).

With `CCC(C)N(C)C(=O)c1cc2ccccc2c(-c2ccccc2Cl)n1` (stereo not given), the Potency was 16.6 µM (active).

Turning to `CC(C)C[C@H](NC(=O)[C@@H](O)[C@H](N)Cc1ccccc1)C(=O)O`, the Potency entry was “inactive”.

Take `CC1(C)CNc2cc(NC(=O)c3cccnc3NCc3ccncc3)ccc21`: the Potency result is “inactive”.

For `NC(=O)c1ccc(-c2nc(-c3ccc4c(c3)OCO4)c(-c3ccccn3)[nH]2)cc1`, the Potency entry is “inactive”.

`Cc1cccc(-c2[nH]c(C(C)(C)C)nc2-c2ccc3nccnc3c2)n1`: the Potency is 2.96 µM (active).

For the molecule `O=C(Nc1ccc(F)c(C(F)(F)F)c1)Nc1nnc(-c2ccncc2)s1`, the Potency entry is “inactive”.

For `NC(=O)c1cnccn1`, the Potency entry is “inactive”.

Regarding `CC(C)(C)OC(=O)CN(Cc1ccc(Cl)cc1)Cc1ccc([N+](=O)[O-])s1`, the Potency entry is “inactive”.

With `CCC(C)(C)C(=O)O[C@H]1C[C@@H](C)C=C2C=C[C@H](C)[C@H](CC[C@@H]3C[C@@H](O)CC(=O)O3)[C@H]21`, the Potency is 6.62 µM (active).

For `CCOC(=O)N[C@@H]1CC[C@@H]2[C@@H](C1)C[C@H]1C(=O)O[C@H](C)[C@H]1[C@@H]2C=Cc1ccc(-c2cccc(F)c2)cn1`, the Potency is 18.7 µM (active).

On to `O=c1n(CCCN2CCN(c3cccc(Cl)c3)CC2)nc2ccccn12`, for which the Potency entry was “inactive”.

`Nc1nccc(-c2ccc3noc(-c4ccc(Cl)cc4)c3c2)n1`: the Potency entry was “inactive”.

For the molecule `NC(N)=NC(=O)c1nc(Cl)c(N)nc1N`, the Potency is 14.8 µM (active).

With `Nc1nc2ccc(OC(F)(F)F)cc2s1`, the Potency entry is “inactive”.

`Cc1cc(SCc2sc(-c3ccc(C(F)(F)F)cc3)nc2C)ccc1OCC(=O)O`: the Potency entry is “inactive”.

Turning to `CCOc1ccc(Cc2cc([C@@H]3O[C@H](CO)[C@@H](O)[C@H](O)[C@@H]3O)ccc2Cl)cc1`, the Potency is 16.6 µM (active).

With `O=c1ncn2nc(Sc3ccc(F)cc3F)ccc2c1-c1c(Cl)cccc1Cl`, the Potency was 18.7 µM (active).

Take `COc1ccc2c3n(c(=NC(=O)c4cccnc4)nc2c1OC)CCN3`: the Potency was 11.8 µM (active).

For `c1ccc([C@H]2CN3CCSC3=N2)cc1`, the Potency result is “inactive”.

In the case of `Clc1cccc(Cl)c1NC1=NCCN1`, the Potency result is “inactive”.

As to `CO[C@@H]1[C@H](N(C)C(=O)c2ccccc2)C[C@H]2O[C@]1(C)n1c3ccccc3c3c4c(c5c6ccccc6n2c5c31)C(=O)NC4`, the Potency was 1.32 µM (active).

As to `Cc1ccc(N(CC2=NCCN2)c2cccc(O)c2)cc1`, the Potency is 16.6 µM (active).

Turning to `S=C(NCc1ccc2c(c1)OCO2)N1CCN(c2ncnc3c2oc2ccccc23)CC1`, the Potency is 4.29 µM (active).

For the molecule `O=c1[nH]cnc2[nH]ncc12`, the Potency entry is “inactive”.

Turning to `COc1nc(-c2ccc3c(c2)OCO3)n(-c2ccc(NC(=O)CSc3ccccc3)cc2)n1`, the Potency entry is “inactive”.

As for `Cc1[nH]c(=O)c(C#N)cc1-c1ccncc1`, the Potency was 1.32 µM (active).

As to `Cc1oncc1C(=O)Nc1ccc(C(F)(F)F)cc1`, the Potency result is “inactive”.

Turning to `Cc1cnc(NC(=O)C2=C(O)c3ccccc3S(=O)(=O)N2C)s1`, the Potency result is “inactive”.

For `Cn1c(=O)c(F)c(Nc2ccc(I)cc2F)c2c(=O)n(C[C@@H](O)CO)cnc21`, the Potency is 1.87 µM (active).

With `Cc1cccc(-c2nn(C(=S)Nc3ccccc3)cc2-c2ccnc3ccccc23)n1`, the Potency entry was “inactive”.
